Rows were chosen to be rich in hits. Some 19% of all compounds tested hit in one or more screens of this group.
DT40 TDP1 no CPT = qHTS for Inhibitors of human tyrosyl-DNA phosphodiesterase 1 (TDP1): qHTS in cells in absence of CPT; DT40 Tdp1-/- hTDP1 cells, no CPT, ATP luminescence, 48 h; Potency, µM (doses to about 46.2 µM), inactives show at the top dose activity change, negative = growth inhibition, hits mostly inhibitors; 420,000 tested, 15% active; also: potency is read from the fitted curve at half-maximal effect; nearly all actives have a fitted effect of over 55% in size
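Camptothecin absent (DMSO only). Human TDP1-complemented DT40 knockout cells, 400 cells/well, 37 °C for minimum 48 hr; ATP measured via CellTiter-Glo, 30 min dark incubation, luminescence.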
uPA surface inh = qHTS for Inhibitors of Cell Surface uPA Generation; 330,000 tested, 0.31% active; Potency, µM (top dose mostly 38.3 µM), for inactives: at the top dose activity change, negative = inhibition, usual class: inhibitors; cell surface uPA generation assay, qHTS; active = well fitted inhibition curve with a large enough effect; inconclusive = small, poorly fitted or top-dose-only effect; inactive = no such curve, though single readings can be large or run the other way; tested in mouse RAW 264.7 cells; also: potency is read from the fitted curve at half-maximal effect; nearly all actives have a fitted effect of over 55% in size
HT1080 IDH1KD tx = qHTS for induction of synthetic lethality in tumor cells producing 2HG: qHTS for the HT-1080-IDH1KD cell line; HT-1080 IDH1 knockdown viability, ATP luminescence, 48 h; Potency, µM (titrated, usually from 46.1 µM), for inactives: top-dose activity, negative = toxicity, most hits filed as cytotoxic; 360,000 tested, 2% active; AID 686971, 2013;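 also: potency is read from the fitted curve at half-maximal effect; 0% = DMSO wells and -100% = cell-free medium wells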
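After a 2 h attachment period, IDH1KD HT-1080 cells took pin-transferred compound for 48 h at 37 °C; ATP-based luminescence after 10 min room-temperature reagent incubation reported viability.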
TDP1 cell CPT = qHTS for Inhibitors of human tyrosyl-DNA phosphodiesterase 1 (TDP1): qHTS in cells in presence of CPT; chicken DT40 Tdp1-/-;hTDP1 cells + 20 nM CPT, ATP luminescence, 48 h; Potency, µM (highest dose often 46.2 µM), without a hit: top-dose activity change, negative = growth inhibition, actives largely listed as inhibitors; 420,000 tested, 12% active; also: potency is read from the fitted curve at half-maximal effect; nearly all actives have a fitted effect of over 55% in size
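Chicken DT40 Tdp1-/- cells complemented with human TDP1, 400 cells/well, exposed to compounds plus 20 nM camptothecin for at least 48 h at 37 C; viability read as ATP content by CellTiter-Glo luminescence.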
HT1080NT lethal = qHTS for induction of synthetic lethality in tumor cells producing 2HG: qHTS for the HT-1080-NT fibrosarcoma cell line. AID 686970, 2013. HT-1080-NT fibrosarcoma viability, CellTiter-Glo ATP luminescence, 48 h. Potency, µM (top dose mostly 46.1 µM), for the others: top-dose activity, negative = less viability, actives largely listed as cytotoxic. 360,000 tested, 1.6% active;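 also: NT is the 2HG producing partner of a matched IDH1 knockdown line; potency is read from the fitted curve at half-maximal effect; 0% = DMSO-treated cells and -100% = media-only wells without cells; nearly all actives have a fitted effect of over 55% in size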
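HT-1080-NT; 750 cells/well; 5% FBS RPMI; 48 h compound, 37 degrees C; CellTiter-Glo luminescence; curve fitting and curve-class assignment.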
IL1B secr inh = qHTS for Inhibitors of Inflammasome Signaling: IL-1-beta AlphaLISA Primary Screen. activity change, % at 57.5 µM. THP-1 LPS/ATP IL-1B secretion, AlphaLISA, 16 h; active compounds read low. AID 743279, 2014. 360,000 tested, 4.7% active; in the data active = activity change below about -50%; inconclusive = mostly about -30% to -49%
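Secreted IL-1B measured by AlphaLISA bead assay after 16 h compound exposure of THP-1 cells; compounds (final up to 57.5 uM) added 1 h before LPS (250 ng/mL) and ATP (1.25 mM) stimulation; lower signal means less secretion.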
Active calls of the source: *. Unless noted, calls follow the shape of the dose curve; as a rule, active = well fitted curve in the direction sought with a large enough effect; inconclusive = small, poorly fitted or top-dose-only effect, or another doubt; inactive = no such curve, though single readings can be large; an effect the other way counts as inactive or inconclusive. Unless noted, % is scaled to controls: 0 for no effect and ±100 for the full control effect.

How did O=C(Nc1ccc(S(=O)(=O)Nc2ccc(Cl)cc2)cc1)C1CCCO1 (configuration not stated) do in these assays?
DT40 TDP1 no CPT: 13µM*; HT1080 IDH1KD tx: inconclusive; TDP1 cell CPT: 16µM*; HT1080NT lethal: -21%; IL1B secr inh: -17

How did CCN1C(=O)C(F)(CC)C(=O)c2ccccc21 (configuration not stated) do in these assays?
DT40 TDP1 no CPT: -1%; uPA surface inh: 6%; HT1080 IDH1KD tx: 6%; TDP1 cell CPT: 7%; HT1080NT lethal: 7%; IL1B secr inh: 14

Results for O=C(Nc1ccncc1)c1ccc2ccccc2c1 ?
DT40 TDP1 no CPT: 13µM*; uPA surface inh: -2%; HT1080 IDH1KD tx: -7%; TDP1 cell CPT: inconclusive; HT1080NT lethal: -9%; IL1B secr inh: -61*

How did CCC[C@H]1CN(c2ccc(OC)cc2)C(=O)[C@@H]1CC(=O)NC do in these assays?
DT40 TDP1 no CPT: -1%; HT1080 IDH1KD tx: 3%; TDP1 cell CPT: 1%; HT1080NT lethal: 15%; IL1B secr inh: 18

What do the screens show for `COc1cccc(NC(=O)C2CCN(C(=O)NC3CCCCC3)CC2)c1`?
DT40 TDP1 no CPT: 2%; uPA surface inh: -1%; HT1080 IDH1KD tx: -1%; TDP1 cell CPT: 0%; HT1080NT lethal: 11%; IL1B secr inh: 21

How did Cc1cccc(OCC(O)Cn2c(=N)n(Cc3ccccc3)c3ccccc32)c1 (configuration not stated) do in these assays?
DT40 TDP1 no CPT: 21µM*; uPA surface inh: -13%; HT1080 IDH1KD tx: -18%; TDP1 cell CPT: inconclusive; HT1080NT lethal: -1%; IL1B secr inh: -54*

How did C=CCN(C(=O)CCC(=O)O)C1CC(=O)N(c2ccc(OCCC)cc2)C1=O (configuration not stated) do in these assays?
DT40 TDP1 no CPT: 26µM*; uPA surface inh: 1%; HT1080 IDH1KD tx: 17%; TDP1 cell CPT: 23µM*; HT1080NT lethal: 14%; IL1B secr inh: 5

What do the screens show for `CCOc1cc(CNCc2cccnc2)ccc1OCC(=O)NC(C)(C)C`?
DT40 TDP1 no CPT: -18%; uPA surface inh: 8%; HT1080 IDH1KD tx: -2%; TDP1 cell CPT: -15%; HT1080NT lethal: -1%; IL1B secr inh: -12

How did COC(=O)[C@@]12C[C@@H](CC(=O)NCc3ccc(C)o3)C(=O)N(Cc3cccc4ccccc34)C1=CCC(C)(C)C2 do in these assays?
DT40 TDP1 no CPT: 16µM*; HT1080 IDH1KD tx: -26%; TDP1 cell CPT: 21µM*; HT1080NT lethal: inconclusive; IL1B secr inh: -18

Results for Oc1c(CN2CCCCC2)ccc2cccnc12 ?
DT40 TDP1 no CPT: 1µM*; uPA surface inh: -13%; HT1080 IDH1KD tx: 3.3µM*; TDP1 cell CPT: 1.6µM*; HT1080NT lethal: 2.1µM*; IL1B secr inh: -98*

Results for Cc1nn(CC(=O)NCCCN2CCC(Cc3ccccc3)CC2)c(=O)c2cc(-c3ccccc3)nn12 ?
DT40 TDP1 no CPT: 18µM*; uPA surface inh: 5%; HT1080 IDH1KD tx: -3%; TDP1 cell CPT: 18µM*; HT1080NT lethal: -8%; IL1B secr inh: -19

How did O=C(NCC1CCCO1)c1ccc2c(=O)n(CC3CCCO3)c(=S)[nH]c2c1 (configuration not stated) do in these assays?
DT40 TDP1 no CPT: -23%; uPA surface inh: 5%; HT1080 IDH1KD tx: 2%; TDP1 cell CPT: -11%; HT1080NT lethal: 12%; IL1B secr inh: 30

How did CCc1nc2ccc(C(=O)NCc3cc(OC)ccc3OC)cc2nc1CC do in these assays?
DT40 TDP1 no CPT: inconclusive; TDP1 cell CPT: 16µM*

Results for COc1cc2c(cc1OC)C(=O)C(c1ccc3c(c1)OCO3)CC2 (configuration not stated) ?
DT40 TDP1 no CPT: inconclusive; HT1080 IDH1KD tx: 16%; TDP1 cell CPT: inconclusive; HT1080NT lethal: -1%; IL1B secr inh: -18

How did Cc1ccc(S(=O)(=O)NCC2CCC(C(=O)N3CCN(C)CC3)CC2)cc1 (configuration not stated) do in these assays?
DT40 TDP1 no CPT: inconclusive; uPA surface inh: inconclusive; HT1080 IDH1KD tx: 3%; TDP1 cell CPT: -28%; HT1080NT lethal: 1%; IL1B secr inh: 20

What do the screens show for `COc1ccc(CC(N)c2csc(NC(=O)c3cccs3)n2)cc1` (configuration not stated)?
DT40 TDP1 no CPT: 23µM*; HT1080 IDH1KD tx: -21%; TDP1 cell CPT: 18µM*; HT1080NT lethal: -27%; IL1B secr inh: -19

Results for Cc1ccc(NC(=O)CC2SC3=NCCCN3C2=O)c(C)c1 (configuration not stated) ?
DT40 TDP1 no CPT: 16µM*; uPA surface inh: -3%; HT1080 IDH1KD tx: 0%; TDP1 cell CPT: 9.2µM*; HT1080NT lethal: 1%; IL1B secr inh: 0

Results for CCOc1ccc(S(=O)(=O)Nc2cccc(C(=O)N3CCN(c4ccccc4O)CC3)c2)cc1 ?
DT40 TDP1 no CPT: inconclusive; uPA surface inh: 1%; HT1080 IDH1KD tx: -13%; TDP1 cell CPT: inconclusive; HT1080NT lethal: 1%; IL1B secr inh: -4

Results for CC(C)(C)c1ccc(C(=O)N2CCN(CCNC(=O)C(=O)NCc3ccc(Cl)cc3)CC2)cc1 ?
DT40 TDP1 no CPT: 21µM*; uPA surface inh: -10%; HT1080 IDH1KD tx: inconclusive; TDP1 cell CPT: 15µM*; HT1080NT lethal: inconclusive; IL1B secr inh: -67*

Results for CC(NC(=O)COC(=O)CCN1C(=O)C2CC=CCC2C1=O)c1ccc(Br)cc1 (configuration not stated) ?
DT40 TDP1 no CPT: 10%; uPA surface inh: 7%; HT1080 IDH1KD tx: 14%; TDP1 cell CPT: -13%; HT1080NT lethal: -5%; IL1B secr inh: 2

Results for CCn1c(-c2cccnc2Cl)nc2cc(Cl)c(Cl)cc21 ?
DT40 TDP1 no CPT: inconclusive; HT1080 IDH1KD tx: inconclusive; TDP1 cell CPT: 18µM*; HT1080NT lethal: inconclusive; IL1B secr inh: 5

How did c1ccc(OCCn2c(-c3ccco3)nc3ccccc32)cc1 do in these assays?
DT40 TDP1 no CPT: inconclusive; uPA surface inh: -18%; HT1080 IDH1KD tx: -5%; TDP1 cell CPT: inconclusive; HT1080NT lethal: inconclusive; IL1B secr inh: -4

Results for COc1ccc(NC(=O)CN(C)C(=O)Cc2c(C)nc3ccccc3c2C)cc1 ?
DT40 TDP1 no CPT: inconclusive; uPA surface inh: -1%; HT1080 IDH1KD tx: -16%; TDP1 cell CPT: inconclusive; HT1080NT lethal: -24%; IL1B secr inh: 50

What do the screens show for `CC(C)C1C(=O)N(Cc2cn(CCC3OCCCO3)nn2)CCS(=O)(=O)N1Cc1ccc(-c2ccc(Cl)nc2)cc1` (configuration not stated)?
DT40 TDP1 no CPT: 23µM*; HT1080 IDH1KD tx: -3%; TDP1 cell CPT: inconclusive; HT1080NT lethal: 6%; IL1B secr inh: inconclusive

What do the screens show for `COc1ccc(NC(=O)c2cc3n(n2)C(C(F)(F)F)CC(c2ccco2)N3)cc1` (configuration not stated)?
DT40 TDP1 no CPT: inconclusive; uPA surface inh: -13%; HT1080 IDH1KD tx: -43%; TDP1 cell CPT: -22%; HT1080NT lethal: -51%; IL1B secr inh: inconclusive

High-throughput results as filed in PubChem BioAssay.
